In the supplement of paper PMC10646978:
± gives the standard deviation.

Columns and labels:
Settings in all cases: modulator concentration 10 µM
[1] = system: RAW-Dual (murine macrophage reporter line); assay: NF-kB reporter (SEAP) activity fold change vs agonist alone; higher = enhanced NF-kB activity
Summary of the method: (§1)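 Overnight stimulation with a PRR agonist followed pre-incubation for 1 hour at 37 °C with compound at 10 μM final. This was done in RAW-Dual murine macrophage reporter cells seeded at 50 000 per well in 384-well plates. NF-κB (SEAP, QUANTI-Blue absorbance at 620 nm) and IRF (Lucia luciferase, QUANTI-Luc luminescence) were read from the supernatant. Each reporter's fold change relative to the mean agonist-only control on the same plate was averaged over replicate plates.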

[2] = system: RAW-Dual (murine macrophage reporter line); assay: IRF reporter (Lucia luciferase) activity fold change vs agonist alone; higher = enhanced IRF activity
Summary of the method: as §1

[3] = system: RAW-Dual (murine macrophage reporter line); assay: viability score (confluency relative to resting cells, overnight) (fraction); higher = more viable, active = viable (0.7 or more)
Summary of the method: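 RAW-Dual macrophages in 384-well plates were treated overnight with compound at 10 μM final. IncuCyte imaging recorded confluency, and IncuCyte software built two confluency masks across every imaged well. The viability score expresses confluency relative to resting cells and was judged against a cutoff, which a compound met only if both masks exceeded 70% of resting cells.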

[4] = agonist: CpG ODN 1826 0.5 ug/mL

SMILES | NF-kB reporter [1, 4] | NF-kB reporter ([1]; agonist: LPS 0.1 ug/mL) | NF-kB reporter ([1]; agonist: MPLA […]) | IRF reporter ([2]; agonist: 3'3'-cGAMP 10 ug/mL) | IRF reporter ([2]; agonist: LPS 0.1 ug/mL) | IRF reporter ([2]; agonist: MPLA […]) | viability score [3]
CC1CCC2C(C)(CO)C(O)CCC2(C)C12CCC(CO)(CCO)O2 (configuration not stated) | 0.983 ± 0.073 | 0.945 ± 0.049 | 1.02 ± 0.033 | 0.99 ± 0.11 | 0.949 ± 0.048 | 0.952 ± 0.076 | 1 (active)
CC(=O)Oc1cccc2c1C(=O)c1c(OC(C)=O)cc(C(=O)O)cc1C2=O | 1.14 ± 0.088 | 1.04 ± 0.077 | 1.01 ± 0.049 | 0.971 ± 0.068 | 0.954 ± 0.033 | 0.939 ± 0.12 | 1 (active)
COc1cc(C=Nc2ccc3oc(-c4ccc(C(C)(C)C)cc4)nc3c2)ccc1OC(=O)c1ccc(Cl)cc1Cl | 0.994 ± 0.056 | 0.981 ± 0.11 | 0.936 ± 0.11 | 0.931 ± 0.031 | 1.28 ± 0.15 | 1.14 ± 0.1 | 1.01 (active)
COc1ccc(CNC(=O)c2cnc3n(c2=O)CCS3)cc1 | 1.21 ± 0.29 | 1.04 ± 0.055 | 2.54 ± 1.4 | 0.934 ± 0.038 | 1.1 ± 0.15 | 1.25 ± 0.19 | 1 (active)
O=C(O)C1C(c2ccccc2)C(C(=O)OCc2ccccc2)C1c1ccccc1 (configuration not stated) | 0.926 ± 0.089 | 1.09 ± 0.062 | 1.05 ± 0.079 | 1.03 ± 0.078 | 1.24 ± 0.087 | 1.03 ± 0.076 | 1.01 (active)
CN1CCC(=C2c3ccccc3CCn3c(C=O)cnc32)CC1 | 0.766 ± 0.11 | 1.24 ± 0.12 | 0.971 ± 0.1 | 0.875 ± 0.04 | 1.1 ± 0.14 | 0.943 ± 0.29 | 1 (active)
COc1c(O)cc(O)cc1O | 1.03 ± 0.095 | 1.08 ± 0.057 | 1.1 ± 0.047 | 1.07 ± 0.069 | 0.985 ± 0.078 | 1.02 ± 0.17 | 0.996 (active)
CC1(C)Cc2cccc(OCC(=O)NCc3ccccn3)c2O1 | 0.948 ± 0.064 | 1 ± 0.1 | 0.986 ± 0.045 | 0.896 ± 0.034 | 1.02 ± 0.048 | 0.906 ± 0.087 | 0.996 (active)
COc1ccc(S(=O)(=O)Nc2ccc(Oc3ccccc3)cc2)cc1 | 1.04 ± 0.18 | 1.02 ± 0.11 | 2.55 ± 1.5 | 0.972 ± 0.033 | 1.17 ± 0.13 | 1.21 ± 0.2 | 1.01 (active)
COc1cc(NC(=O)COc2ccc(C(C)C)c(C)c2)c(OC)cc1Cl | 0.818 ± 0.038 | 1.04 ± 0.1 | 1.71 ± 0.75 | 1.01 ± 0.047 | 1.25 ± 0.19 | 1.28 ± 0.39 | 0.96 (active)
CC1SC(c2ccccc2)NC1=O (configuration not stated) | 1.04 ± 0.08 | 1.06 ± 0.065 | 0.952 ± 0.055 | 0.791 ± 0.026 | 1.42 ± 0.098 | 1.2 ± 0.12 | 0.999 (active)
COCCOCC1CCN(C(=O)c2cc(-c3cccc(OC)c3)n[nH]2)CC1 | 1.09 ± 0.076 | 0.967 ± 0.092 | 0.992 ± 0.051 | 0.957 ± 0.039 | 1.04 ± 0.059 | 0.985 ± 0.2 | 0.995 (active)
Cn1cnc2cc(NCc3ccc(Br)cc3)ccc21 | 0.882 ± 0.14 | 0.762 ± 0.076 | 0.984 ± 0.1 | 0.805 ± 0.045 | 1.06 ± 0.21 | 1.13 ± 0.25 | 0.984 (active)
CC(=O)N(C=Cc1cc[n+](CCCS(=O)(=O)[O-])c2ccccc12)c1ccccc1 | 0.982 ± 0.1 | 1.05 ± 0.063 | 0.908 ± 0.094 | 1.01 ± 0.052 | 1.57 ± 0.16 | 1.25 ± 0.25 | 1.01 (active)
CCN(CC)CCOC(=O)c1ccc(N)cc1Cl.Cl | 1.06 ± 0.094 | 0.971 ± 0.048 | 1.04 ± 0.038 | 0.957 ± 0.087 | 1.01 ± 0.089 | 0.897 ± 0.077 | 0.999 (active)
CCOc1ccc(CC(=O)NC2(c3nc(-c4ccccc4)no3)CCCCC2)cc1OCC | 0.697 ± 0.031 | 1.02 ± 0.095 | 0.93 ± 0.058 | 1.03 ± 0.049 | 1.24 ± 0.32 | 1.3 ± 0.37 | 0.979 (active)
CCCOc1cccc(C(=O)Nc2cccc(S(N)(=O)=O)c2)c1 | 1.11 ± 0.13 | 0.97 ± 0.057 | 0.945 ± 0.058 | 0.918 ± 0.039 | 1.39 ± 0.14 | 1.05 ± 0.27 | 1 (active)
CCCC(=O)Nc1ccc(N2CCOCC2)c(Cl)c1 | 1.09 ± 0.21 | 1.04 ± 0.098 | 0.964 ± 0.098 | 0.875 ± 0.026 | 1.28 ± 0.22 | 1.21 ± 0.12 | 1 (active)

SMILES | NF-kB reporter [1, 4] | NF-kB reporter ([1]; agonist: LPS 0.1 ug/mL) | NF-kB reporter ([1]; agonist: MPLA […]) | IRF reporter ([2]; agonist: 3'3'-cGAMP 10 ug/mL) | IRF reporter ([2]; agonist: LPS 0.1 ug/mL) | IRF reporter ([2]; agonist: MPLA […]) | viability score [3]
COc1ccc(CNCc2ccc3ccccc3c2)c(OC)c1 | 0.163 ± 0.026 | 1.08 ± 0.09 | 1.79 ± 0.56 | 0.644 ± 0.046 | 1.74 ± 0.38 | 2.05 ± 0.59 | 0.688 (inactive)
O=C(CCC1CCCC1)Nc1cccc(F)c1 | 0.986 ± 0.059 | 1.08 ± 0.12 | 0.959 ± 0.029 | 0.999 ± 0.045 | 1.03 ± 0.091 | 1.12 ± 0.25 | 1 (active)
Cl.Cn1c(=N)n(CC(O)c2ccco2)c2ccccc21 (configuration not stated) | 1.05 ± 0.061 | 1.09 ± 0.077 | 0.969 ± 0.069 | 1.22 ± 0.04 | 1.46 ± 0.21 | 1.3 ± 0.18 | 0.992 (active)
NCCCCC(NC(CCc1ccccc1)C(=O)O)C(=O)N1CCCC1C(=O)O (configuration not stated) | 1.33 ± 0.32 | 0.955 ± 0.083 | 1.03 ± 0.088 | 0.947 ± 0.032 | 1.09 ± 0.13 | 1.02 ± 0.13 | 0.998 (active)
c1ccc(CNc2nc(N3CCOCC3)nc(N3CCOCC3)n2)cc1 | 0.882 ± 0.24 | 0.947 ± 0.079 | 0.987 ± 0.081 | 0.758 ± 0.027 | 1.09 ± 0.12 | 1.24 ± 0.21 | 0.991 (active)
O=C(O[C@H]1C[C@H]2CC3C[C@@H](C1)N2CC3=O)c1c[nH]c2ccccc12 | 0.524 ± 0.055 | 0.598 ± 0.1 | 0.693 ± 0.03 | 0.92 ± 0.051 | 0.909 ± 0.03 | 0.912 ± 0.084 | 0.998 (active)
Cc1ccc(S(=O)(=O)n2cnc3ccccc32)cc1 | 1.11 ± 0.091 | 1.04 ± 0.071 | 1.02 ± 0.041 | 0.861 ± 0.12 | 1.07 ± 0.09 | 0.993 ± 0.14 | 0.998 (active)
COC(c1ccccc1)(c1ccccc1)C(Oc1nc(C)cc(C)n1)C(=O)O (configuration not stated) [Prestw-1497] | 0.986 ± 0.077 | 0.945 ± 0.07 | 0.936 ± 0.091 | 1.09 ± 0.052 | 1.31 ± 0.18 | 1.44 ± 0.32 | 1.05 (active)
COc1cc2nc(N3CCN(C(=O)C4CCCO4)CC3)nc(N)c2cc1OC.Cl.O.O (configuration not stated) | 0.675 ± 0.12 | 0.937 ± 0.069 | 0.863 ± 0.052 | 0.963 ± 0.029 | 1.09 ± 0.094 | 1.16 ± 0.2 | 0.996 (active)
CNc1ncnc2c1ncn2[C@@H]1O[C@H](CO)[C@@H](O)[C@H]1O [Prestw-338] | 0.931 ± 0.073 | 0.929 ± 0.09 | 1.16 ± 0.15 | 1.15 ± 0.043 | 1.25 ± 0.17 | 1.33 ± 0.25 | 1.05 (active)
CCC(=O)Nc1ccc(C(=O)NN=Cc2ccc(C#N)cc2)cc1 | 1.04 ± 0.094 | 1.03 ± 0.081 | 0.913 ± 0.064 | 0.972 ± 0.03 | 1.53 ± 0.22 | 1.11 ± 0.23 | 1.01 (active)
O=C(CS(=O)Cc1ccco1)NC/C=C\COc1cc(CN2CCCCC2)ccn1 (configuration not stated) | 0.989 ± 0.16 | 1.02 ± 0.14 | 0.928 ± 0.052 | 0.897 ± 0.043 | 1.24 ± 0.3 | 1 ± 0.24 | 0.997 (active)
Cc1cccc(-c2nn3c(c2-c2ccnc4ccc(C(N)=O)cc24)CCC3)n1 | 1.08 ± 0.046 | 1.22 ± 0.1 | 1.46 ± 0.12 | 0.903 ± 0.042 | 0.976 ± 0.16 | 1.12 ± 0.28 | 0.99 (active)
COc1cc(CNC2CCCc3ccccc32)cc(OC)c1OC (configuration not stated) | 0.878 ± 0.074 | 1.02 ± 0.095 | 0.982 ± 0.04 | 0.865 ± 0.056 | 1.05 ± 0.087 | 0.972 ± 0.15 | 0.992 (active)
Cc1cc(OCC(O)CN2CCCCC2C)cc(C)c1Cl.Cl (configuration not stated) | 0.79 ± 0.15 | 0.97 ± 0.08 | 0.796 ± 0.048 | 0.955 ± 0.048 | 1.2 ± 0.17 | 1.25 ± 0.23 | 0.923 (active)
CCC(O)=C(C#N)c1nc2ccccc2n1C | 1.12 ± 0.12 | 0.938 ± 0.061 | 1.18 ± 0.064 | 0.792 ± 0.033 | 1.02 ± 0.07 | 1.37 ± 0.15 | 0.995 (active)
Clc1ccc(Nc2nc(Nc3ccc(Cl)cc3)nc(N3CCOCC3)n2)cc1 | 0.794 ± 0.072 | 0.902 ± 0.068 | 1.1 ± 0.15 | 0.805 ± 0.12 | 1.26 ± 0.23 | 1.37 ± 0.45 | 1.03 (active)
O=C(COC(=O)c1ccc2ccccc2n1)c1ccc(Br)cc1 | 0.988 ± 0.16 | 1.05 ± 0.11 | 1.06 ± 0.14 | 0.972 ± 0.033 | 1.29 ± 0.25 | 1.42 ± 0.26 | 1 (active)
